{
  "source": "paper PMC9911399",
  "about": "“Two distinct binding modes provide the RNA-binding protein RbFox with extraordinary sequence specificity”",
  "binders": {"B1": {"name": "UAACCGA (DNA:RNA)", "RNA": "GGGAGACCGGAAUUCAGAUUGUCCUAACCGAUUAAAUCCCGUCGUAGCCACCA", "DNA 1": "CAATCTGAATTCCGGTCTCCC", "DNA 2": "TGGTGGCTACGACGGGATT"}, "B2": {"name": "UGACGUC (DNA:RNA)", "RNA": "B1 RNA with A26G, C29G, G30U, A31C", "DNA 1": "CAATCTGAATTCCGGTCTCCC", "DNA 2": "TGGTGGCTACGACGGGATT"}, "B3": {"name": "UGGUAGU (DNA:RNA)", "RNA": "B1 RNA with A26G, A27G, C28U, C29A, A31U", "DNA 1": "CAATCTGAATTCCGGTCTCCC", "DNA 2": "TGGTGGCTACGACGGGATT"}, "B4": {"name": "UGCCGUU (DNA:RNA)", "RNA": "B1 RNA with A26G, A27C, C29G, G30U, A31U", "DNA 1": "CAATCTGAATTCCGGTCTCCC", "DNA 2": "TGGTGGCTACGACGGGATT"}, "B5": {"name": "CCAUGGC (DNA:RNA)", "RNA": "B1 RNA with U25C, A26C, C28U, C29G, A31C", "DNA 1": "CAATCTGAATTCCGGTCTCCC", "DNA 2": "TGGTGGCTACGACGGGATT"}, "B6": {"name": "AUCUUAC (DNA:RNA)", "RNA": "GGGAGACCGGAAUUCAGAUUGUCCAUCUUACUUAAAUCCCGUCGUAGCCACCA", "DNA 1": "CAATCTGAATTCCGGTCTCCC", "DNA 2": "TGGTGGCTACGACGGGATT"}, "B7": {"name": "UGAUGUG (DNA:RNA)", "RNA": "B1 RNA with A26G, C28U, C29G, G30U, A31G", "DNA 1": "CAATCTGAATTCCGGTCTCCC", "DNA 2": "TGGTGGCTACGACGGGATT"}, "B8": {"name": "UGAUGUC (DNA:RNA)", "RNA": "B6 RNA with A25U, U26G, C27A, U29G, A30U", "DNA 1": "CAATCTGAATTCCGGTCTCCC", "DNA 2": "TGGTGGCTACGACGGGATT"}, "B9": {"name": "UGAGAUG (DNA:RNA)", "RNA": "B1 RNA with A26G, C28G, C29A, G30U, A31G", "DNA 1": "CAATCTGAATTCCGGTCTCCC", "DNA 2": "TGGTGGCTACGACGGGATT"}, "B10": {"name": "AACUUAC (DNA:RNA)", "RNA": "B6 RNA with U26A", "DNA 1": "CAATCTGAATTCCGGTCTCCC", "DNA 2": "TGGTGGCTACGACGGGATT"}, "B11": {"name": "GGCAUGA (DNA:RNA)", "RNA": "B6 RNA with A25G, U26G, U28A, A30G, C31A", "DNA 1": "CAATCTGAATTCCGGTCTCCC", "DNA 2": "TGGTGGCTACGACGGGATT"}, "B12": {"name": "GUCAUGA (DNA:RNA)", "RNA": "B6 RNA with A25G, U28A, A30G, C31A", "DNA 1": "CAATCTGAATTCCGGTCTCCC", "DNA 2": "TGGTGGCTACGACGGGATT"}, "B13": {"name": "GCAUUGA (DNA:RNA)", "RNA": "B1 RNA with U25G, A26C, C28U, C29U", "DNA 1": "CAATCTGAATTCCGGTCTCCC", "DNA 2": "TGGTGGCTACGACGGGATT"}, "B14": {"name": "GGAUGAC (DNA:RNA)", "RNA": "B6 RNA with A25G, U26G, C27A, U29G", "DNA 1": "CAATCTGAATTCCGGTCTCCC", "DNA 2": "TGGTGGCTACGACGGGATT"}, "B15": {"name": "AUGAGAG (DNA:RNA)", "RNA": "B6 RNA with C27G, U28A, U29G, C31G", "DNA 1": "CAATCTGAATTCCGGTCTCCC", "DNA 2": "TGGTGGCTACGACGGGATT"}, "B16": {"name": "GGCAUAA (DNA:RNA)", "RNA": "B6 RNA with A25G, U26G, U28A, C31A", "DNA 1": "CAATCTGAATTCCGGTCTCCC", "DNA 2": "TGGTGGCTACGACGGGATT"}, "B17": {"name": "CGCAUGA (DNA:RNA)", "RNA": "B6 RNA with A25C, U26G, U28A, A30G, C31A", "DNA 1": "CAATCTGAATTCCGGTCTCCC", "DNA 2": "TGGTGGCTACGACGGGATT"}, "B18": {"name": "GCAUGAG (DNA:RNA)", "RNA": "B6 RNA with A25G, U26C, C27A, U29G, C31G", "DNA 1": "CAATCTGAATTCCGGTCTCCC", "DNA 2": "TGGTGGCTACGACGGGATT"}, "B19": {"name": "GCCAUGA (DNA:RNA)", "RNA": "B6 RNA with A25G, U26C, U28A, A30G, C31A", "DNA 1": "CAATCTGAATTCCGGTCTCCC", "DNA 2": "TGGTGGCTACGACGGGATT"}, "B20": {"name": "GCAUGAC (DNA:RNA)", "RNA": "B6 RNA with A25G, U26C, C27A, U29G", "DNA 1": "CAATCTGAATTCCGGTCTCCC", "DNA 2": "TGGTGGCTACGACGGGATT"}, "B21": {"name": "GCAGGAG (DNA:RNA)", "RNA": "B6 RNA with A25G, U26C, C27A, U28G, U29G, C31G", "DNA 1": "CAATCTGAATTCCGGTCTCCC", "DNA 2": "TGGTGGCTACGACGGGATT"}, "B22": {"name": "GUAUGAC (DNA:RNA)", "RNA": "B6 RNA with A25G, C27A, U29G", "DNA 1": "CAATCTGAATTCCGGTCTCCC", "DNA 2": "TGGTGGCTACGACGGGATT"}, "B23": {"name": "UAACUCA (DNA:RNA)", "RNA": "B1 RNA with C29U, G30C", "DNA 1": "CAATCTGAATTCCGGTCTCCC", "DNA 2": "TGGTGGCTACGACGGGATT"}, "B24": {"name": "CCUCUGC (DNA:RNA)", "RNA": "B6 RNA with A25C, U26C, C27U, U28C, A30G", "DNA 1": "CAATCTGAATTCCGGTCTCCC", "DNA 2": "TGGTGGCTACGACGGGATT"}, "B25": {"name": "GACAUAA (DNA:RNA)", "RNA": "B6 RNA with A25G, U26A, U28A, C31A", "DNA 1": "CAATCTGAATTCCGGTCTCCC", "DNA 2": "TGGTGGCTACGACGGGATT"}, "B26": {"name": "GCAUGAA (DNA:RNA)", "RNA": "B6 RNA with A25G, U26C, C27A, U29G, C31A", "DNA 1": "CAATCTGAATTCCGGTCTCCC", "DNA 2": "TGGTGGCTACGACGGGATT"}, "B27": {"name": "GCAUAAU (DNA:RNA)", "RNA": "B6 RNA with A25G, U26C, C27A, U29A, C31U", "DNA 1": "CAATCTGAATTCCGGTCTCCC", "DNA 2": "TGGTGGCTACGACGGGATT"}, "B28": {"name": "GCAUGAU (DNA:RNA)", "RNA": "B6 RNA with A25G, U26C, C27A, U29G, C31U", "DNA 1": "CAATCTGAATTCCGGTCTCCC", "DNA 2": "TGGTGGCTACGACGGGATT"}, "B29": {"name": "GCAUUUU (DNA:RNA)", "RNA": "B6 RNA with A25G, U26C, C27A, A30U, C31U", "DNA 1": "CAATCTGAATTCCGGTCTCCC", "DNA 2": "TGGTGGCTACGACGGGATT"}, "B30": {"name": "GCAUAGA (DNA:RNA)", "RNA": "B1 RNA with U25G, A26C, C28U, C29A", "DNA 1": "CAATCTGAATTCCGGTCTCCC", "DNA 2": "TGGTGGCTACGACGGGATT"}, "B31": {"name": "GCAUAAA (DNA:RNA)", "RNA": "B6 RNA with A25G, U26C, C27A, U29A, C31A", "DNA 1": "CAATCTGAATTCCGGTCTCCC", "DNA 2": "TGGTGGCTACGACGGGATT"}},
  "note": "Where a chain is given by its changes, count along the chain named. Whole data set: some 16,000 sequences, median “ka relative to ugcaugu” near 0.096, cut for the highest 2% near 0.35. The full list was thinned out, with the highest values kept by preference.",
  "data": [
    {"molecular_target": "T1, RBFOX1 RRM RbFoxmut (Fox-RRM*) (Homo sapiens, UniProt Q9NWB1 109-208, R118D;E147R;N151S;E152T)", "T1 sequence": "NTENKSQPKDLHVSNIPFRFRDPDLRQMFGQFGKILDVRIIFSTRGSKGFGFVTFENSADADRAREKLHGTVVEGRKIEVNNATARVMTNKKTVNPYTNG", "test": "EMSA; HiTS-Eq, 1 nM pool, 10 min; buffer printed only for the single-RNA assays: 10 mM Tris pH 7.5, 150 mM NaCl, 3.4 mM EDTA, 0.001% NP-40, 30 C", "settings": "tags: His6 N-terminal (pET28a); label: 5' 32P", "summary_of_the_method": "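A pool of RNA with 7 randomized nucleotides, 5′-radiolabelled and with DNA-annealed flanks, was equilibrated at 1 nM for 10 min in 50 µL with purified RbFox RRM, wild type or mutant, across increasing protein concentrations. Free RNA was separated by 8% native PAGE, excised, reverse-transcribed, barcoded by PCR and sequenced. Relative association constants were obtained from read-count changes of each RNA species versus the control reaction and normalised to the cognate motif.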", "values": [
      {"binder": "B1", "binding signal": "0.0866 KA relative to UGCAUGU"},
      {"binder": "B2", "binding signal": "0.0923 KA relative to UGCAUGU"},
      {"binder": "B3", "binding signal": "0.163 KA relative to UGCAUGU"},
      {"binder": "B4", "binding signal": "0.113 KA relative to UGCAUGU"},
      {"binder": "B5", "binding signal": "0.0829 KA relative to UGCAUGU"},
      {"binder": "B6", "binding signal": "0.12 KA relative to UGCAUGU"},
      {"binder": "B7", "binding signal": "0.184 KA relative to UGCAUGU"},
      {"binder": "B8", "binding signal": "0.207 KA relative to UGCAUGU"},
      {"binder": "B9", "binding signal": "0.429 KA relative to UGCAUGU"},
      {"binder": "B10", "binding signal": "0.0902 KA relative to UGCAUGU"},
      {"binder": "B11", "binding signal": "0.624 KA relative to UGCAUGU"},
      {"binder": "B12", "binding signal": "0.2 KA relative to UGCAUGU"},
      {"binder": "B13", "binding signal": "0.178 KA relative to UGCAUGU"},
      {"binder": "B14", "binding signal": "0.124 KA relative to UGCAUGU"},
      {"binder": "B15", "binding signal": "0.16 KA relative to UGCAUGU"},
      {"binder": "B16", "binding signal": "0.117 KA relative to UGCAUGU"},
      {"binder": "B17", "binding signal": "0.871 KA relative to UGCAUGU"},
      {"binder": "B18", "binding signal": "0.771 KA relative to UGCAUGU"},
      {"binder": "B19", "binding signal": "0.134 KA relative to UGCAUGU"},
      {"binder": "B20", "binding signal": "0.603 KA relative to UGCAUGU"},
      {"binder": "B21", "binding signal": "0.0994 KA relative to UGCAUGU"},
      {"binder": "B22", "binding signal": "0.219 KA relative to UGCAUGU"},
      {"binder": "B23", "binding signal": "0.1 KA relative to UGCAUGU"},
      {"binder": "B24", "binding signal": "0.0985 KA relative to UGCAUGU"},
      {"binder": "B25", "binding signal": "0.115 KA relative to UGCAUGU"},
      {"binder": "B26", "binding signal": "0.798 KA relative to UGCAUGU"},
      {"binder": "B27", "binding signal": "0.115 KA relative to UGCAUGU"},
      {"binder": "B28", "binding signal": "0.551 KA relative to UGCAUGU"},
      {"binder": "B29", "binding signal": "0.113 KA relative to UGCAUGU"},
      {"binder": "B30", "binding signal": "0.132 KA relative to UGCAUGU"},
      {"binder": "B31", "binding signal": "0.144 KA relative to UGCAUGU"}
    ]}
  ]
}
